The text below walks through data of PubChem BioAssay (EPA / NIEHS).

Test [1] is described as follows: ACEA_ER_80hr: ACEA Biosciences xCELLigence Real-Time Cell Analysis on Estrogen Receptor Agonism for Proliferation (AID 2282667; active = hit-call score of the fitted dose curve at least 0.9, where 1 is the maximum). The following applies: T47D proliferation, impedance (xCELLigence), 80 h. A digest of the protocol:
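T47D human breast cells were seeded on electrode plates, monitored overnight, then exposed continuously to compounds in eight-point 1:4 dilutions from 100 uM (max 0.5% DMSO). Impedance-based growth was read at 80 h, fitted upward relative to DMSO.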

A short description of test [2]: ATG_CRE_CIS: Attagene CIS-FACTORIAL HepG2 Assay for human cAMP Responsive Element (CRE) binding protein 3 (AID 2282926). Conditions: HepG2 CRE cis-reporter, Attagene multiplexed mRNA; actives raise or lower the signal. A digest of the protocol: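 HepG2 cells transiently transfected with a multiplexed reporter library (CRE-driven unit among them) were dosed for 24 h. Reporter mRNA was quantified by RT-PCR, fluorescent labelling, HpaI digestion and capillary electrophoresis, with bidirectional fitting against DMSO baseline.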

For test [3], the target named is CCAAT/enhancer-binding protein beta (Homo sapiens) (UniProt P17676). The test can be described thus: ATG_C_EBP_CIS: Attagene CIS-FACTORIAL HepG2 Assay for human CCAAT/Enhancer Binding Protein (C/EBP) beta (AID 2282927). Conditions: HepG2 Attagene cis-factorial transcription factor reporter; actives raise or lower the signal. The gist of the method: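 Endogenous transcription factor activity in human liver HepG2 cells is inferred from induction of a CEBPB-linked reporter mRNA. Exposure lasts 24 h; activity is fitted in both directions relative to DMSO.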
Chain of CCAAT/enhancer-binding protein beta (Homo sapiens) (P17676 whole entry, looked up): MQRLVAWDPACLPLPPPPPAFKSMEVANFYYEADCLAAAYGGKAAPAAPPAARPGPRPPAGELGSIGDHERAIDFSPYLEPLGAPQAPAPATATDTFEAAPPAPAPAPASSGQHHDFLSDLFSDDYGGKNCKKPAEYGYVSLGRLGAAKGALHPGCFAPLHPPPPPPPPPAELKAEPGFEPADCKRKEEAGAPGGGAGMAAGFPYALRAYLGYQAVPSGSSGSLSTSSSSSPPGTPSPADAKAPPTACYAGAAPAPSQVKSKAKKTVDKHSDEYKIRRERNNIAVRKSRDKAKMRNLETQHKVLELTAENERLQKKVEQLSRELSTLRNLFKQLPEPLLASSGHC

Test [4] is described as follows: ATG_CMV_CIS: Attagene CIS-FACTORIAL HepG2 Assay for human CMV (Internal Marker) (AID 2282928).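 Note: endpoint acts as a background internal control marker rather than a target.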 The following applies: HepG2 CMV promoter reporter, transcription factor profiling; actives raise or lower the signal. A digest of the protocol:
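Cell system: HepG2, transiently transfected multiple reporter units under cis promoters. Exposure: 24 h. Detection: RT-PCR, FAM labeling, HpaI digestion, capillary electrophoresis. Analysis: bidirectional, DMSO baseline.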

Test [5] in a line: ATG_DR4_LXR_CIS: Attagene CIS-FACTORIAL HepG2 Assay for human Liver X Receptor (LXR), DR4 submotif (AID 2282929). Conditions: HepG2 Attagene DR4 cis-reporter, mRNA transcription; actives raise or lower the signal. A digest of the protocol: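 Fluorescence intensity of labelled reporter cDNA fragments, separated by capillary electrophoresis, gives the signal. HepG2 cells bearing cis-regulated reporter constructs were treated 24 h; activity fitted bidirectionally relative to DMSO negative control.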

Test [6] deals with Aryl hydrocarbon receptor (Homo sapiens) (UniProt P35869). The test can be described thus: ATG_Ahr_CIS: Attagene CIS-FACTORIAL HepG2 Assay for human Aryl Hydrocarbon Receptor (Ahr) (AID 2282930). The following applies: HepG2 AhR cis-factorial reporter transcription; actives raise or lower the signal. The gist of the method:
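Transient MRTU transfection of HepG2 → 24 h compound exposure → total RNA, oligo(dT) RT → PCR, 6-FAM extension, HpaI cut → CE fluorescence. DMSO = baseline; bidirectional curve fit.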

Test [7] can be described thus: ATG_AP_2_CIS: Attagene CIS-FACTORIAL HepG2 Assay for human Activator Protein 2 (AP-2) (AID 2282932). The following applies: HepG2 AP-2 cis-reporter, Attagene transcription factor profiling; actives raise or lower the signal. A digest of the protocol:
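HepG2, transient MRTU transfection, cis-regulated reporters; 24 h compound exposure; RNA isolated, RT-PCR, 6-FAM labelling, HpaI digest, CE fluorescence. DMSO = negative control/baseline, bidirectional fit.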

Test [8] can be described thus: ATG_BRE_CIS: Attagene CIS-FACTORIAL HepG2 Assay for human Bone Morphogenetic Protein (BMP) Response Element (BRE) (AID 2282933). Conditions: HepG2 BMP response element reporter, Attagene transcription factor profiling; actives raise or lower the signal. A digest of the protocol:
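HepG2 cells transiently transfected with multiplexed cis-element reporter units were dosed with chemical for 24 h. Reporter mRNA was measured by RT-PCR with fluorescent labelling, HpaI digestion and capillary electrophoresis; bidirectional fitting relative to DMSO.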

The target of test [9] is Retinoic acid receptor alpha (Homo sapiens) (UniProt P10276). The test can be described thus: ATG_DR5_RAR_CIS: Attagene CIS-FACTORIAL HepG2 Assay for human Retinoic Acid Receptor Alpha (RARE), DR5 submotif (AID 2282934). The following applies: HepG2 Attagene cis-factorial RARE DR5 reporter, mRNA; actives raise or lower the signal. The gist of the method: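 Transient MRTU transfection of HepG2; 24 h compound treatment; TriZol RNA, oligo(dT) RT, PCR, FAM labelling, capillary electrophoresis. Bidirectional fit vs DMSO. Endogenous TF activity at DR5 RARE.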
Chain of Retinoic acid receptor alpha (Homo sapiens) (P10276 whole entry, looked up): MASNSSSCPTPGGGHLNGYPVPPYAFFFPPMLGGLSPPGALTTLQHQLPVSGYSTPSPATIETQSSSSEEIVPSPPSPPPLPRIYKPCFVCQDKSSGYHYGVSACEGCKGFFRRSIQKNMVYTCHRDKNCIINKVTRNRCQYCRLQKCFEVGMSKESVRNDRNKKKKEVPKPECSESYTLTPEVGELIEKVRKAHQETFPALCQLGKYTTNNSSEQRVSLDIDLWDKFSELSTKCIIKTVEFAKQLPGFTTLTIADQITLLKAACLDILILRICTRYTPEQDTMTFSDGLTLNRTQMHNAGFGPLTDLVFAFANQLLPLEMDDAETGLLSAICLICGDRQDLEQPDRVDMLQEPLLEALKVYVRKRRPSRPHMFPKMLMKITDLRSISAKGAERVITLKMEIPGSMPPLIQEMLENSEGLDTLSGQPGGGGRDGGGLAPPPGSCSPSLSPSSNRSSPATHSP

Test [10] addresses Transcription factor E2F1 (Homo sapiens) (UniProt Q01094). The test can be described thus: ATG_E2F_CIS: Attagene CIS-FACTORIAL HepG2 Assay for human E2F Transcription Factor 1 (AID 2282935). Conditions: HepG2 Attagene cis-reporter, E2F reporter RNA transcripts; actives raise or lower the signal. The gist of the method:
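Cis-element reporter mRNA induction in transiently transfected HepG2, 24 h exposure. Activity fitted in both directions relative to DMSO negative control.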

The nature of test [11]: ATG_E_Box_CIS: Attagene CIS-FACTORIAL HepG2 Assay for human Enhancer Box (E-box) (AID 2282936). The following applies: HepG2 E-box cis-reporter transcription, actives raise or lower the signal. The gist of the method:
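Cells: HepG2 (human liver), transient MRTU transfection. Exposure 24 h. RNA → oligo(dT) RT → PCR → 6-FAM label → HpaI → CE. Activity fitted both directions relative to DMSO.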

Test [12] in a line: ATG_EGR_CIS: Attagene CIS-FACTORIAL HepG2 Assay for human Early Growth Response 1 (EGR1) (AID 2282938). The following applies: HepG2 Attagene CIS-FACTORIAL EGR reporter mRNA; actives raise or lower the signal. The gist of the method:
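Activity is taken as induction or loss of reporter mRNA versus DMSO, fitted bidirectionally. Transcripts from cis-regulated reporter units in transiently transfected HepG2 were measured after 24 h by RT-PCR with capillary electrophoresis.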

Test [13] is described as follows: ATG_M_19_CIS: Attagene CIS-FACTORIAL HepG2 Assay for M19 Transcription Factor (Internal Marker) (AID 2282939). The following applies: HepG2 Attagene CIS-FACTORIAL M19 internal marker reporter; actives raise or lower the signal. The gist of the method:
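HepG2 cells transiently transfected with cis-regulated multiple reporter transcription units were dosed for 24 h; reporter mRNA was quantified by RT-PCR, 6-FAM primer-extension labelling, HpaI digestion and capillary electrophoresis, with bidirectional fitting against DMSO baseline.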

Test [14] can be described thus: ATG_ERE_CIS: Attagene CIS-FACTORIAL HepG2 Assay for Estrogen Response Element (ERE) (AID 2282940). Conditions: HepG2 ERE cis-reporter, Attagene RNA transcript; actives raise or lower the signal. The gist of the method:
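HepG2 cells transiently transfected with cis-promoter-driven multiplexed reporter transcription units report endogenous TF activity. After 24 h compound exposure, reporter mRNA is quantified by RT-PCR with capillary electrophoresis fluorescence; bidirectional fitting versus DMSO baseline.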

The nature of test [15]: ATG_Ets_CIS: Attagene CIS-FACTORIAL HepG2 Assay for human Erythroblast Transformation Specific (ETS) (AID 2282941). Conditions: HepG2 ETS cis-reporter transcription, actives raise or lower the signal. The gist of the method:
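After transient cis-reporter transfection, HepG2 cells receive test chemical for 24 h. Reporter mRNA levels, measured by RT-PCR and capillary electrophoresis fluorescence, are analysed bidirectionally relative to the DMSO baseline.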

For test [16], the target named is Hepatocyte nuclear factor 3-beta (Homo sapiens) (UniProt Q9Y261). Kind of test: ATG_FoxA2_CIS: Attagene CIS-FACTORIAL HepG2 Assay for human Forkhead box A2 (FOXA2) (AID 2282942). Conditions: HepG2 cis-reporter transcription factor activity, 24 h; actives raise or lower the signal. A digest of the protocol:
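Reporter transcript induction is measured by fluorescence after capillary electrophoresis of RT-PCR products from HepG2 cells exposed 24 h. Cis-regulated reporter units report endogenous factor activity; curves fitted both directions against DMSO.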

Test [17] is described as follows: ATG_FoxO_CIS: Attagene CIS-FACTORIAL HepG2 Assay for human Forkhead box O (FoxO) (AID 2282943). Conditions: HepG2 Attagene cis-reporter, FoxO element, mRNA; actives raise or lower the signal. A digest of the protocol:
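HepG2, transient MRTU transfection (cis element, endogenous TFs). Dose 24 h. TriZol RNA → oligo(dT) RT → PCR → 6-FAM primer extension → HpaI cut → CE. Gain/loss vs DMSO.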

Test [18] can be described thus: ATG_M_61_CIS: Attagene CIS-FACTORIAL HepG2 Assay for M61 Transcription Factor (Internal Marker) (AID 2282937). Conditions: HepG2 Attagene CIS-FACTORIAL M61 internal marker reporter; actives raise or lower the signal. The gist of the method: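 Endogenous transcription factor activity in HepG2 is read through transiently transfected cis-element reporter units. After 24 h dosing, RNA undergoes reverse transcription, PCR and primer extension with 6-FAM before capillary electrophoresis; DMSO-referenced bidirectional fit.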

Test [19] can be described thus: ATG_GATA_CIS: Attagene CIS-FACTORIAL HepG2 Assay for human GATA Binding Protein (AID 2282944). The following applies: HepG2 GATA cis-element reporter, Attagene multiplex mRNA; actives raise or lower the signal. The gist of the method:
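HepG2 cells transiently transfected with multiplexed cis-element reporter units reflecting endogenous transcription factor activity; reporter mRNA measured after 24 h dosing by RT-PCR, 6-FAM labeling, HpaI digestion and capillary electrophoresis. Bidirectional fitting versus DMSO baseline.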

Test [20] can be described thus: ATG_AP_1_CIS: Attagene CIS-FACTORIAL HepG2 Assay for human Activator Protein 1 (AP-1) (AID 2282931). Conditions: HepG2 Attagene cis-factorial AP-1 reporter mRNA; actives raise or lower the signal. The gist of the method:
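Multiplexed HepG2 reporter assay, 24 h dosing. mRNA induction detected by RT-PCR plus capillary electrophoresis. Activity fitted in both directions against DMSO.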

SMILES strings stand for the structures. Inconclusive results are not listed. Calls of active or inactive are those of the source. Rule for the calls, unless noted: active = hit-call score of the fitted dose curve at least 0.9, where 1 is the maximum; inactive = score below 0.9.

Chain of Transcription factor E2F1 (Homo sapiens) (Q01094 whole entry, looked up): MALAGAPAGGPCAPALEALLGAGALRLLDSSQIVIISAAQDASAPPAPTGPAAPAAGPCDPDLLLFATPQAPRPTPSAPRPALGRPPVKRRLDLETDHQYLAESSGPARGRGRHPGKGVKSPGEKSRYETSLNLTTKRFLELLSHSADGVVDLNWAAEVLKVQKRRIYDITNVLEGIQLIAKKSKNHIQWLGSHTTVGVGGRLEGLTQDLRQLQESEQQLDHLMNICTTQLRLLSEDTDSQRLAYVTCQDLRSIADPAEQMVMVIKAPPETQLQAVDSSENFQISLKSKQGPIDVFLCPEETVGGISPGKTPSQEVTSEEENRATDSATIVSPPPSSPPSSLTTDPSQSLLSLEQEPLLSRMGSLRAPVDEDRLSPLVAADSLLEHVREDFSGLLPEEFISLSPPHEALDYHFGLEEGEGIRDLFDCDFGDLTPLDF
Chain of Aryl hydrocarbon receptor (Homo sapiens) (P35869 whole entry, looked up): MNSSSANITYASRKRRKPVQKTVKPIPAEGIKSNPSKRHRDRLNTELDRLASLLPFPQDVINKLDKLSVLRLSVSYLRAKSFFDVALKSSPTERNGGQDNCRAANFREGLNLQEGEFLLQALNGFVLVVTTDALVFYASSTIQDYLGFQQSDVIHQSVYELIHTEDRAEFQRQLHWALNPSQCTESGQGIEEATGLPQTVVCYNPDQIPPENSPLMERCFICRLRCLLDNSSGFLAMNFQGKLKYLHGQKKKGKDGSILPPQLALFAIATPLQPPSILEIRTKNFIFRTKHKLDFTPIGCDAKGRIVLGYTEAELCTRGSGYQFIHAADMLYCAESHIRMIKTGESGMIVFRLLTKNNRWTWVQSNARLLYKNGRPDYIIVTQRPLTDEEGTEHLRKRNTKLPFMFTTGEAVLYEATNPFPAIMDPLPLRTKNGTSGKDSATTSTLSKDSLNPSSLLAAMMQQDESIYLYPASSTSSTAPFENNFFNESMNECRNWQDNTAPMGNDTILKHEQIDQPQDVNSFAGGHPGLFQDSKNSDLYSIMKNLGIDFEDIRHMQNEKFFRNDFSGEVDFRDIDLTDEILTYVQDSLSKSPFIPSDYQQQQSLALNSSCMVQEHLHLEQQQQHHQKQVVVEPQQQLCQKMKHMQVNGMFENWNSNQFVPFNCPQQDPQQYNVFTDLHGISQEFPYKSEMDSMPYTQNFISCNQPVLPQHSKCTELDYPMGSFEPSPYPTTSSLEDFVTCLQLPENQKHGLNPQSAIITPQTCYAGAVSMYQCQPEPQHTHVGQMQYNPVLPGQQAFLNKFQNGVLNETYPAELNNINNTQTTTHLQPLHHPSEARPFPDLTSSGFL
Chain of Hepatocyte nuclear factor 3-beta (Homo sapiens) (Q9Y261 whole entry, looked up): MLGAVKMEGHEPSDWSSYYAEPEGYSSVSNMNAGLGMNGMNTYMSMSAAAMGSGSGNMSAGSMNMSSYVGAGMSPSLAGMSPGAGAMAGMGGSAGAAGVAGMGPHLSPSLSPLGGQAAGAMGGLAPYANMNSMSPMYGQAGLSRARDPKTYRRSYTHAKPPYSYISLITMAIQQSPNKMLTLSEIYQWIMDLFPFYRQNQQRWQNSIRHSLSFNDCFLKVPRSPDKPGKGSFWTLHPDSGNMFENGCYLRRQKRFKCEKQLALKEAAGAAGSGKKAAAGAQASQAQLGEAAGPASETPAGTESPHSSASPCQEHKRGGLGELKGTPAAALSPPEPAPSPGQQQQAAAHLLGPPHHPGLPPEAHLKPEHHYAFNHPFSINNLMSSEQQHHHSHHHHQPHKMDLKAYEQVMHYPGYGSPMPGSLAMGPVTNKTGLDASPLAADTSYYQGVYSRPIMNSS

`CCOCOCC`: the result in test [1], in [2], in test [3], in [4], in test [5] and in test [6] was inactive. The call in test [7], in [8], in test [9], in test [10], in test [11] and in test [12] was inactive. Moreover, the compound was called inactive in [13], in test [14], in test [15], in [16] and in test [17].
For `O=S(=O)(O)c1ccc(Cl)cc1`, the outcome in [1], in test [2], in test [3], in [4], in test [5] and in test [6] was inactive. Moreover, the compound was called inactive in test [7], in test [8], in test [9], in test [10], in test [11] and in test [18]. Besides, the outcome in test [12], in test [13], in test [15], in [16], in test [17] and in test [19] was inactive.
Turning to `CCN(CC)c1ccc(N=Nc2ccccc2)cc1`, the AC50 (as a rule, the midpoint of the concentration-response curve, whichever way the signal moves) was 50 µM (active) in [1]; 5.68 µM (active) in test [6]; 78.8 µM (active) in [8]; 20.9 µM (active) in test [11]; 12.3 µM (active) in test [12]; 26.9 µM (active) in test [16]. The outcome in test [2], in test [3], in test [4], in test [5], in [7] and in test [9] was inactive. Further, the call in test [10], in [18], in test [13], in test [14], in test [15] and in test [17] was inactive. Also, in test [19], the compound was classed as inactive.
Regarding `CC(=O)CCC(C)C`, the compound was called inactive in test [1], in test [2], in test [3], in test [4], in test [5] and in [6]. In addition, the call in test [7], in test [8], in test [9], in test [10], in test [11] and in [18] was inactive. In addition, the compound was classed as inactive in test [12], in test [14], in [15], in test [16] and in test [17].
For the compound `NC(=O)C(F)(F)C(F)(F)C(F)(F)F`, the outcome in test [1], in [2], in [3], in [4], in test [5] and in [6] was inactive. Further, the call in test [7], in test [8], in [9], in test [10], in test [11] and in test [18] was inactive. Also, the compound was called inactive in test [12], in [14], in test [15], in test [16] and in test [17].
With `CCN=c1cc2oc3cc(NCC)c(C)cc3c(-c3ccccc3C(=O)OCC)c-2cc1C`, the AC50 is 0.0353 µM (active) in [1]; 11.1 µM (active) in [2]; 4.45 µM (active) in [5]; 2.75 µM (active) in test [20]; 11.1 µM (active) in test [7]; 11.1 µM (active) in test [11]. The AC50 in test [12] was 11.1 µM (active). The outcome in test [3], in test [4], in test [8], in [9], in test [10] and in [18] was inactive. Also, the call in [14], in [15], in test [16] and in [17] was inactive.
Turning to `CCCCCCCCCc1ccc(OCCO)cc1`, the AC50 in test [1] was 0.278 µM (active); in [2], 22.8 µM (active); in [3] it was 4.25 µM (active); in test [4], 13.3 µM (active); in test [5], 19.3 µM (active); in [20], 2.26 µM (active). In addition, the AC50 is 7.68 µM (active) in test [8]; 23.1 µM (active) in test [11]; 25.2 µM (active) in test [13]; 21.9 µM (active) in test [16]; 13.3 µM (active) in [17]. Besides, the call in test [6], in test [9], in test [10], in test [18], in [12] and in test [19] was inactive.
